Test results as given in PubChem BioAssay (NCATS).
“And” between values parts separate entries of the source, which are not always exact repeats. Equal values may be shown once. Results filed as inconclusive are left out. More than one record can exist for a structure, and the calls need not agree. The source made the active and inactive calls. The call rests on the fitted dose curve; in most records, active means well fitted curve in the direction sought with a large enough effect; inconclusive means small, poorly fitted or top-dose-only effect, or another doubt; inactive means no such curve, though single readings can be large; an effect the other way counts as inactive or inconclusive.

Experiments:
[1] = Viability qHTS for spleen associated tyrosine kinase inhibitor (SYKi) drug resistant MV4-11 cells (AID 1963824); further: nearly all actives have a fitted effect of over 35% in size
Outline: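 CellTiter-Glo luminescence, read 10 min after reagent addition, reports viability after a 72 hr compound exposure. Cells are an MV4-11 line made resistant to SYK inhibition, seeded at 500 per well onto compound-containing plates.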

[2] = Quantitative highthroughput screen to assess conditional lethalithy of NOMO1 cells grown in RPMI1640 with untreated serum (RPMI+s) (AID 1963876); further: nearly all actives have a fitted effect of over 35% in size;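 on Viability: 100% = DMSO wells and 0% = empty wells without cells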
Outline: (§1)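 Each medium arm—HPLM with 10% dialyzed FBS, or RPMI1640 with 5 mM glucose and 10% untreated or dialyzed FBS—was screened against an 11-point, 3-fold compound titration for 48 h at 37 °C, with CellTiter-Glo luminescence as endpoint.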

[3] = Quantitative highthroughput screen to assess conditional lethalithy of NOMO1 cells grown in RPMI1640 with dialyzed fetal bovine serum (RPMI+ds) (AID 1963877); further: nearly all actives have a fitted effect of over 30% in size;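 on Viability: series mostly up to about 46 µM; 100% = DMSO control wells and 0% = empty wells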
Outline: as §1

[4] = Quantitative highthroughput screen to assess conditional lethalithy of NOMO1 cells grown in Human Plasma-Like Medium with dialyzed fetal bovine serum (HPLM+ds) (AID 1963878); further: nearly all actives have a fitted effect of over 35% in size;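 on Viability: 100% = DMSO wells and 0% = empty wells on each plate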
Outline: as §1

[5] = Quantitative highthroughput screen to assess conditional lethalithy of P12 Ichikawa cells grown in Human Plasma-Like Medium with dialyzed fetal bovine serum (HPLM+ds) (AID 1963879); conditions: Potency: viability; further: nearly all actives have a fitted effect of over 35% in size; on Viability: series mostly up to about 46 µM
Outline: as §1

[6] = Quantitative highthroughput screen to assess conditional lethalithy of P12 Ichikawa cells grown in RPMI1640 with dialyzed fetal bovine serum (RPMI+ds) (AID 1963880); conditions: Potency: P12-Ichikawa viability; further: nearly all actives have a fitted effect of over 35% in size;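 on Viability: 100% = DMSO wells and 0% = empty wells on each plate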
Outline: as §1

[7] = Cellular viability qHTS for adrenocortical cancer (ACC) cell line SW-13 (AID 1963989); conditions: SW-13 ACC cells viability, CellTiter-Glo, 48 h; activity (max response): stronger effect = lower value; further: nearly all actives have a fitted effect of over 65% in size;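 on activity (max response): cells grown in serum-free medium with ITS supplement; on the % scale 0 is the no-effect control and ±100 the full control effect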
Outline: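 Compound titrations (up to 46 uM final, in DMSO) were applied to SW-13 cells for 48 h at 37C/5% CO2. Reading used CellTiter-Glo after 20 min at room temperature; fitted curves yielded IC50 and efficacy.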

[8] = Cellular viability qHTS for adrenocortical cancer (ACC) cell line NCI-H295R (AID 1963990); further: nearly all actives have a fitted effect of over 60% in size
Outline: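 Readout: CellTiter-Glo luminescence, 20 min RT. Exposure: 48 h, 37C/5% CO2. Cells: NCI-H295R, ITS-DMEM serum-free. Range: up to 46 uM. Analysis: 4PL fit, IC50 plus efficacy.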

[9] = Quantitative highthroughput screen to assess conditional lethalithy of P12 Ichikawa cells grown in RPMI1640 with untreated serum (RPMI+s) (AID 1963881); conditions: Potency: viability; further: nearly all actives have a fitted effect of over 35% in size;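 on Viability: series mostly up to about 46 µM; 100% = DMSO wells and 0% = empty wells without cells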
Outline: as §1

[10] = Quantitative highthroughput screen to assess conditional lethalithy of SEM cells grown in Human Plasma-Like Medium with dialyzed fetal bovine serum (HPLM+ds) (AID 1963882); further: nearly all actives have a fitted effect of over 35% in size; on Viability: series mostly up to about 46 µM
Outline: as §1

[11] = Quantitative highthroughput screen to assess conditional lethalithy of SEM cells grown in RPMI1640 with unreated serum (RPMI+s) (AID 1963883); further: nearly all actives have a fitted effect of over 35% in size;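 on Viability: 100% = DMSO wells and 0% = empty wells without cells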
Outline: as §1

[12] = Quantitative highthroughput screen to assess conditional lethalithy of SEM cells grown in RPMI1640 with dialyzed fetal bovine serum (RPMI+ds) (AID 1963884); further: nearly all actives have a fitted effect of over 35% in size;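 on Viability: series mostly up to about 46 µM; 100% = DMSO control wells and 0% = empty wells without cells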
Outline: as §1
Potency means the concentration at half of the fitted maximal effect.

C[C@H](c1ccc(F)cc1CCCC(=O)O)N(c1cc(F)ccc1F)S(=O)(=O)c1ccc(Cl)cc1
active: Potency [1] 18.6 µM
inactive: Potency [2] | Potency [3] | Potency [4] | Potency [5] | Potency [6] | activity (max response) [7] -23.1% | Potency [8]

S=c1nc[nH]c2nc[nH]c12
active: Potency [1] 2.37 µM and 833 nM | Potency [3] 1.48 µM | Potency [4] 5.9 µM | Potency [6] 0.743 µM | Potency [7] 8.2 µM and 15.8 µM | Potency [8] 2.06 µM and 4.47 µM
inactive: Potency [2]

Oc1cccc(-c2nc(N3CCOCC3)c3oc4ncccc4c3n2)c1
inactive: Potency [2] | Potency [3] | Potency [4] | Potency [6] | Potency [9]
active: Potency [1] 0.525 µM | Potency [10] 15.2 µM | Potency [11] 1.91 µM

O=C(Nc1cccc(Nc2ncc(Br)c(NCCc3cnc[nH]3)n2)c1)N1CCCC1
active: Potency [1] 0.132 µM | Potency [2] 5.9 µM | Potency [3] 11.8 µM | Potency [4] 2.96 µM | Potency [5] 0.662 µM | Potency [11] 0.166 µM

Nc1nc(OCc2ccccc2)c2[nH]cnc2n1
active: Potency [1] 20.9 µM
inactive: Potency [2] | Potency [3] | Potency [4] | Potency [5] | Potency [6] | Potency [9] | Potency [11] | Potency [12] | activity (max response) [7] -9.18% | Potency [8]

NC(=O)c1ccc(N(C(N)=O)c2c(F)cccc2F)nc1-c1ccc(F)cc1F
inactive: Potency [2] | Potency [3] | Potency [4] | Potency [6] | Potency [9] | Potency [11] | activity (max response) [7] -4.37% | Potency [8]
10.3 µM (active) and inactive: Potency [1]

CCCCCCCCCCCCCC(=O)N[C@H](CO)[C@H](O)c1ccc([N+](=O)[O-])cc1
inactive: activity (max response) [7] 0.392% | Potency [8]
active: Potency [1] 23.5 µM | Potency [2] 2.35 µM | Potency [3] 2.64 µM | Potency [4] 1.66 µM | Potency [5] 3.72 µM | Potency [6] 2.64 µM | Potency [10] 1.32 µM | Potency [12] 1.32 µM

CC(C)C(=O)Oc1ccc(CO)cc1[C@H](CCN(C(C)C)C(C)C)c1ccccc1
inactive: Potency [1] | Potency [2] | Potency [3] | Potency [4] | Potency [5] | Potency [9]

CCCc1nc2c(C)cc(-c3nc4ccccc4n3C)cc2n1Cc1ccc(-c2ccccc2C(=O)O)cc1
inactive: Potency [1] | Potency [2] | Potency [3] | Potency [4] | Potency [5] | Potency [6] | Potency [11] | Potency [12] | activity (max response) [7] 3.79% and 0.0088% | Potency [8]

CC(C)c1nn(-c2c(Cl)cccc2Cl)c2nc(Cc3ccc(OCCO)cc3)[nH]c(=O)c12
active: Potency [1] 0.0206 µM | Potency [2] 0.118 µM | Potency [3] 0.105 µM | Potency [4] 0.118 µM | Potency [5] 0.166 µM | Potency [9] 0.148 µM | Potency [10] 0.105 µM | Potency [12] 0.148 µM | Potency [7] 0.0501 µM | Potency [8] 0.1 µM

COc1ccc(Cc2ccc(NC(N)=O)cc2)cc1-c1cccc(Cl)c1
active: Potency [1] 18.6 µM | Potency [8] 28.2 µM
inactive: Potency [2] | Potency [3] | Potency [4] | Potency [5] | Potency [6] | Potency [9] | Potency [10] | Potency [11]

c1cc(-c2sc(-c3ccncc3)c(-c3ccncc3)c2-c2ccncc2)ccn1
inactive: Potency [2] | Potency [3] | Potency [5] | Potency [6] | Potency [9] | activity (max response) [7] 2.5%
active: Potency [1] 18.6 µM | Potency [10] 2.96 µM | Potency [12] 2.64 µM

C[C@@H]1CN(c2c(F)c(N)c3c(=O)c(C(=O)O)cn(C4CC4)c3c2F)C[C@H](C)N1
inactive: Potency [1] | Potency [2] | Potency [3] | Potency [5] | activity (max response) [7] -1.88% | Potency [8]

Cc1ccccc1C(=O)Nc1ccc(C(=O)N2CCCC(O)c3cc(Cl)ccc32)c(C)c1 (stereo not drawn)
active: Potency [1] 20.9 µM | Potency [8] 16.4 µM
inactive: Potency [2] | Potency [3] | Potency [5] | Potency [6] | Potency [9] | Potency [10] | Potency [11] | Potency [12]

O=C1NC(=O)C(c2ccccc2[N+](=O)[O-])=C1Nc1ccc(O)c(Cl)c1
active: Potency [1] 16.6 µM | Potency [2] 18.7 µM | Potency [3] 18.7 µM | Potency [6] 14.8 µM | Potency [10] 16.6 µM
inactive: Potency [8]

CN(C)CCN1C(=O)c2cccc3cc(N)cc(c23)C1=O
active: Potency [1] 3.72 µM | Potency [2] 14.8 µM | Potency [3] 18.7 µM | Potency [5] 18.7 µM | Potency [6] 18.7 µM | Potency [10] 5.9 µM | Potency [11] 5.26 µM | Potency [12] 9.35 µM | Potency [7] 22.4 µM | Potency [8] 22.4 µM

CCc1nc(-c2cccc(C)c2)c(-c2ccnc(NC(=O)c3ccccc3)c2)s1
inactive: Potency [2] | Potency [3] | Potency [10]
active: Potency [1] 20.6 µM | Potency [7] 25.1 µM | Potency [8] 28.2 µM

CCCc1cc(C(N)=S)ccn1
inactive: Potency [1] | Potency [2] | Potency [3] | Potency [5] | Potency [6] | Potency [9] | Potency [10] | Potency [11] | Potency [12] | activity (max response) [7] 7.42% and -7.33% | Potency [8]
